From PubChem BioAssay AID602350 (Broad Institute, 2012)
Potency and affinity values are given separately. Calls of active or inactive are those of the source.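 Rule for the calls: active = absorbance falls by 30% or more versus neutral controls, with a potency fitted within twice the top valid dose; inconclusive = no clear call, values can overlap the other calls; inactive = change opposite to expected direction, plus the rest.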

Target: Protein disulfide-isomerase (Homo sapiens) (UniProt P07237)
Test: PDI inhibitors, insulin aggregation turbidity, dose response, biochemical, absorbance, cherry-picked samples (AID 602350);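 note: 0% = neutral controls and -100% = rutin hydrate positive control wells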
Settings: recombinant PDI insulin aggregation, absorbance 650 nm, 90 min; series mostly up to 19.5 µM; activity change, negative = inhibition: at the top concentration

Chain of Protein disulfide-isomerase (Homo sapiens) (P07237 whole entry, looked up): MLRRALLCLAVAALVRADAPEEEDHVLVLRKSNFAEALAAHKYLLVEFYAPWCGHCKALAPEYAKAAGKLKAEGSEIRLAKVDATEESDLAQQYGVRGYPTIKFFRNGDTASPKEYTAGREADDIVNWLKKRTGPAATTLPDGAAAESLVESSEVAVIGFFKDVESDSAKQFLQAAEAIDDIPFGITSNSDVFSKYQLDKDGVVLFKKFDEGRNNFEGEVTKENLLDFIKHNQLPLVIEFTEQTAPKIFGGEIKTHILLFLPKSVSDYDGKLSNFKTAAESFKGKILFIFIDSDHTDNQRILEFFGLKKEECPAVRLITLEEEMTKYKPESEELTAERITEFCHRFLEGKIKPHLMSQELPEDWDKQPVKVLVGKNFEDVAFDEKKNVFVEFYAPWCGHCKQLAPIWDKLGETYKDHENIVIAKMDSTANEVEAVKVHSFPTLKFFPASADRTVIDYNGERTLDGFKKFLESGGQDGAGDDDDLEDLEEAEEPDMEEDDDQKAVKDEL

Activity change, negative = inhibition, inactive:
CCN(CC(=O)Nc1ccc2c(c1)OCCO2)C(=O)CC1CCCC1 0.091%, COc1ccc(C2c3ccc(O)cc3Oc3ncn4nc(-c5cccnc5)nc4c32)cc1OC (centres undefined) -1.67%, O=C(O)CCc1ccc(-c2cccs2)n1NC(=O)c1ccco1 -0.245%, CCc1nc2ccc(C(=O)N(CC)CC(=O)Nc3c(F)cccc3F)cc2nc1CC 24.8%, Cc1cc2c3c(c1)C1(C(=O)N3C(C)(C)CC2C)C(C#N)=C(N)Oc2n[nH]c(C)c21 (centres undefined) -14.8%, O=C(/C=C/c1ccccc1)Nc1scc(-c2ccccc2)c1C(=O)O 2.46%, O=C1CCC(=O)N1c1nc2nc(-c3ccccc3)cc(-c3ccccc3)n2n1 -3.29%, C[C@H](CO)N1C[C@H](C)[C@@H](CN(C)S(=O)(=O)c2ccc(F)cc2)Oc2ccc(NC(=O)Cc3ccccc3)cc2C1=O 4.3%, C[C@@H]1CN([C@@H](C)CO)C(=O)Cc2cc(NC(=O)Nc3ccccc3)ccc2O[C@H]1CN(C)Cc1ccccc1 -19.9%, CCCNC(=O)Cn1c(-c2ccc(F)cc2)cc(C(=O)OCC)c1C 6.4%, CC[C@]12c3[nH]c4cc(-c5ccco5)ccc4c3CCN1C(=O)[C@@H](CC(=O)NCC13CC4CC(CC(C4)C1)C3)C[C@@H]2C(=O)N1CCN(C(=O)c2ccco2)CC1 23.1%, CN(C)C(=O)CSc1nnc([C@H](Cc2ccccc2)NC(=O)OC(C)(C)C)o1 4.24%, CC(C)N1CCCC(C)(C(=O)Nc2nc3ccccc3n2C)C1 (centres undefined) 3.76%, O=C1N[C@@H](Cc2c[nH]c3ccccc23)COC(=O)[C@H](Cc2ccc(F)cc2)C/C=C\C[C@H]1CC(=O)N(CCO)Cc1ccccc1 6.97%, O=C1N[C@@H](Cc2c[nH]c3ccccc23)COC(=O)[C@@H](Cc2ccc(F)cc2)C/C=C\C[C@H]1CC(=O)N(CCO)Cc1ccccc1 -34.4%, CC12CCC3c4ccc(O)cc4CCC3C1CCC2=O (centres undefined) 3.29%, CC(O)(c1cccnc1)c1nc(-c2cc(F)cc(F)c2)cs1 (centres undefined) 13.6%, CCOC(=O)C1(Cc2ccc(O)cc2)NC(c2ccccc2F)C2C(=O)N(C)C(=O)C21 (centres undefined) -45.6%, O=C(NCCN1CCOCC1)c1cccnc1SCc1ccccc1Cl 3.56%, CN(CCC(=O)Nc1ccc(Br)cc1)Cc1ccccc1 4%, COc1ccc(C[C@@H]2CN3C(=NC[C@@H]3Cc3ccc(O)cc3)N2C[C@H](C)NC(=O)CCC2CCCCC2)cc1 -19.6%, O=C1CCC(=O)N1CCc1c[nH]c2ccccc12 -9.9%, Cc1sc(NC(=O)CCl)c(C(=O)c2ccccc2)c1C 1.62%, O=C(Nc1ccccc1)c1cc(C2CCCCN2C(=O)c2ccccc2)on1 (centres undefined) 13.8%, CCn1c(SCC(=O)NC2CC2)nnc1-c1ccccc1 -0.025%, Oc1cccc(-c2nc3c4c(ncn3n2)-c2ccccc2CC42CCCC2)c1 -1.88%, O=C(c1ccc(NS(=O)(=O)c2ccccc2)cc1)N1CCOCC1 12.3%, CC1(C(=O)N2CCCCC2)CCN1C(=O)Cc1ccc(-c2ccccc2)cc1 (centres undefined) 19.7%, CC(C)c1ccc(Nc2nc(CC(=O)O)cs2)cc1 2.08%, O=C(CSc1n[nH]c(-c2ccccc2)n1)Nc1ccccc1O -23.6%, C[C@@H]1CN([C@@H](C)CO)C(=O)c2cccc(NS(C)(=O)=O)c2O[C@@H]1CN(C)Cc1ccc(Oc2ccccc2)cc1 -12.7%, CCOC(=O)c1cc(S(=O)(=O)N2CCN(C(=O)OCC)CC2)cn1C 11.8%, COc1cc(C(C)=O)ccc1OCC(=O)NCCCn1nc(C)cc1C 0.514%, C[C@@H]1CN([C@H](C)CO)C(=O)Cc2cc(NC(=O)Nc3ccccc3)ccc2O[C@H]1CN(C)Cc1ccccc1 3.58% [at 21 µM], CN(C1=NC(=O)C(CC(=O)Nc2ccc(Br)cc2)S1)c1ccc(O)cc1 (centres undefined) -40.4%, Cn1cc(Cl)c(C(=O)OCC(=O)Nc2ccccc2)n1 -5.44%, CN1CCN(Cc2nc3ccccc3c(=O)n2Cc2nc(-c3ccc4ccccc4c3)cs2)CC1 -26.1%, CCOC(=O)c1c(CN(CC)CC)n(C)c2cc(Br)c(O)cc12 -5.83%, Cc1ccc(C)c(NS(=O)(=O)c2c(C)nn(C)c2C)c1 22.5%
